Source: the supplement of paper PMC11732987, “Enantioselective OTUD7B fragment discovery through chemoproteomics screening and high-throughput optimisation” (Communications Chemistry, 2025)

Legend:
Assay in all cases: log2 ratio of Biotin-Ahx-Ub-VS probe labelling (fragment/DMSO); higher = less target engagement (more negative = stronger competition), active = hit call of the paper (q ≤ 0.05, log2 ratio ≤ -1)
Conditions in all cases: compound concentration: 200 uM; treatment time: 3 h
USP34 = USP34 (UniProt Q70CQ2)
Method in brief: (§1)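 Labelling with Biotin-Ahx-Ub-VS (0.5 µM final, 1 h) followed a 3 h triplicate treatment of HEK293T lysate (495 µg per sample, Tris/CHAPS/IGEPAL buffer with protease inhibitors) with fragment at 200 µM or vehicle. Labelled DUBs were NeutrAvidin-enriched, digested with LysC and trypsin, and run by diaPASEF LC-MS/MS. The values, average log2 fragment/vehicle ratios by unpaired t-test, come from global-median-normalised Spectronaut label-free quantities. Proteins with ≥2 unique peptides were used.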

USP36 = molecular target: T1, USP36 (UniProt Q9P275)
T1 sequence (whole entry): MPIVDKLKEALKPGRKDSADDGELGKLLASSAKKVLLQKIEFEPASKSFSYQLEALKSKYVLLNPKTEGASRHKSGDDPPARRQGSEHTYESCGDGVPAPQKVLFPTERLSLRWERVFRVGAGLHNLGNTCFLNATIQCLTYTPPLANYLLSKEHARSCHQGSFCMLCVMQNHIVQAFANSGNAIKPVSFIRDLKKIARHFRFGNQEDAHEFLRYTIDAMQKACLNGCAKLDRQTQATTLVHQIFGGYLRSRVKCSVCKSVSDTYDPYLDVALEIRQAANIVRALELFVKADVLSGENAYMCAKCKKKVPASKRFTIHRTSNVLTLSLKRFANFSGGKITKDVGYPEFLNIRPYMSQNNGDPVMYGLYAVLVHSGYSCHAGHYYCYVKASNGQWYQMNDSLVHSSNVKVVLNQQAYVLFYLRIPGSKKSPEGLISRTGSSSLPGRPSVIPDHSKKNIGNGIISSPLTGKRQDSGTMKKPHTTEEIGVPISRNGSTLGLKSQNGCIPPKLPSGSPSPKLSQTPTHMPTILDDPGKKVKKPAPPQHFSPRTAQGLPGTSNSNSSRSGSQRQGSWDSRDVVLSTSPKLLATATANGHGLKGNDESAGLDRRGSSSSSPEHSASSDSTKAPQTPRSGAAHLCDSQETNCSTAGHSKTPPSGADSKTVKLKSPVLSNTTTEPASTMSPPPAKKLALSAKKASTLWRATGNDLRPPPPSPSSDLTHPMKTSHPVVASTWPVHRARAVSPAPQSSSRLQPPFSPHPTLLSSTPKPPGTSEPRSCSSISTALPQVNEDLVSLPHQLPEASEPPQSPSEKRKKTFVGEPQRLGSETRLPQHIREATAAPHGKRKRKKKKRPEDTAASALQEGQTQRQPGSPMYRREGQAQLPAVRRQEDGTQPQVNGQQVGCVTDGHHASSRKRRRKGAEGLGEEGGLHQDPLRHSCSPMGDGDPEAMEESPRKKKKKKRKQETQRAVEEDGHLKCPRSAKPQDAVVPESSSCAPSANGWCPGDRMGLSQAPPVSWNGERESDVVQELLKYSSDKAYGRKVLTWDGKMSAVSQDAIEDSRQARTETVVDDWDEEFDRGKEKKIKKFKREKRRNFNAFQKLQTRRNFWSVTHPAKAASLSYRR
Method in brief: as §1

USP38 = molecular target: T2, USP38 (UniProt Q8NB14)
T2 sequence (whole entry): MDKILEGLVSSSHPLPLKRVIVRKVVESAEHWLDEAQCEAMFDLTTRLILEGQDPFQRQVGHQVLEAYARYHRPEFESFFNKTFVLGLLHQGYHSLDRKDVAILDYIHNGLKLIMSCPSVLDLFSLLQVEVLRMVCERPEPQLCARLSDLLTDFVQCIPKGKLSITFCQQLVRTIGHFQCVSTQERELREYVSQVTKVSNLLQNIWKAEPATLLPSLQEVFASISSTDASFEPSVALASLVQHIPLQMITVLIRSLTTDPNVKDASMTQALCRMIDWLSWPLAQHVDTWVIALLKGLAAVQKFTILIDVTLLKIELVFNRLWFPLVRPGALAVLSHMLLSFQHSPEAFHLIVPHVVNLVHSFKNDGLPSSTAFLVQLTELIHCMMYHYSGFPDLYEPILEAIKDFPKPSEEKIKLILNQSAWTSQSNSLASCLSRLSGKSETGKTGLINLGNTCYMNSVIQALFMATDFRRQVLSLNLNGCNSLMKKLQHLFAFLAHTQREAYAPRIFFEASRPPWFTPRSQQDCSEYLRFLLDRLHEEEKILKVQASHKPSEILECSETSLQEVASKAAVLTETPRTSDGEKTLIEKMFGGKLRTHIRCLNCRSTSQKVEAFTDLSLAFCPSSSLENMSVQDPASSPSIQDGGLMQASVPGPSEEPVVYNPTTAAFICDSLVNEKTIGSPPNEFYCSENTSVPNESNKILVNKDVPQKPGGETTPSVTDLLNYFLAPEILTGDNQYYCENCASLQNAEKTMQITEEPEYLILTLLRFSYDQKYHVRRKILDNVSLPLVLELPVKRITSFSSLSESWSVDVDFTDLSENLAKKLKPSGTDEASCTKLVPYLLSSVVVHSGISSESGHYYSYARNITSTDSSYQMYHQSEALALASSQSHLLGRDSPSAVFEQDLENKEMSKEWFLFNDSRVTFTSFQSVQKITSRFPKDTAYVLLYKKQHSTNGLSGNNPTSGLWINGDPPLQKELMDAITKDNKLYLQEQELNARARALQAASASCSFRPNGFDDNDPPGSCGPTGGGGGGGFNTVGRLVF
Method in brief: as §1

USP39 = molecular target: T3, USP39 (UniProt Q53GS9)
T3 sequence (whole entry): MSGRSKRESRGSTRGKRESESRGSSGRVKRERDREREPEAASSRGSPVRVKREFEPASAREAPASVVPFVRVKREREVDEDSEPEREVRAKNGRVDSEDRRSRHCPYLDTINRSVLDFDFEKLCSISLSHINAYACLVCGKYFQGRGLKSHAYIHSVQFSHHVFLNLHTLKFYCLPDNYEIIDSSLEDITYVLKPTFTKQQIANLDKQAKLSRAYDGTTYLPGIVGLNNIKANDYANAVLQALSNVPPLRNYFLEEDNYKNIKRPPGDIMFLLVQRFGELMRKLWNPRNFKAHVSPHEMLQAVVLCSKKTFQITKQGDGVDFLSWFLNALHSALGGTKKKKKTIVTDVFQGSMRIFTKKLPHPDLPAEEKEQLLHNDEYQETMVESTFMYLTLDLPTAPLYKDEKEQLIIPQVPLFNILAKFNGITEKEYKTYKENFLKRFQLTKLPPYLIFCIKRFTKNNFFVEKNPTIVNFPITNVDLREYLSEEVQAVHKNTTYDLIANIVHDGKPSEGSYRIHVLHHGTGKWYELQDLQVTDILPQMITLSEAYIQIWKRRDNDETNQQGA
Method in brief: as §1

USP4 = molecular target: T4, USP4 (UniProt Q13107)
T4 sequence (whole entry): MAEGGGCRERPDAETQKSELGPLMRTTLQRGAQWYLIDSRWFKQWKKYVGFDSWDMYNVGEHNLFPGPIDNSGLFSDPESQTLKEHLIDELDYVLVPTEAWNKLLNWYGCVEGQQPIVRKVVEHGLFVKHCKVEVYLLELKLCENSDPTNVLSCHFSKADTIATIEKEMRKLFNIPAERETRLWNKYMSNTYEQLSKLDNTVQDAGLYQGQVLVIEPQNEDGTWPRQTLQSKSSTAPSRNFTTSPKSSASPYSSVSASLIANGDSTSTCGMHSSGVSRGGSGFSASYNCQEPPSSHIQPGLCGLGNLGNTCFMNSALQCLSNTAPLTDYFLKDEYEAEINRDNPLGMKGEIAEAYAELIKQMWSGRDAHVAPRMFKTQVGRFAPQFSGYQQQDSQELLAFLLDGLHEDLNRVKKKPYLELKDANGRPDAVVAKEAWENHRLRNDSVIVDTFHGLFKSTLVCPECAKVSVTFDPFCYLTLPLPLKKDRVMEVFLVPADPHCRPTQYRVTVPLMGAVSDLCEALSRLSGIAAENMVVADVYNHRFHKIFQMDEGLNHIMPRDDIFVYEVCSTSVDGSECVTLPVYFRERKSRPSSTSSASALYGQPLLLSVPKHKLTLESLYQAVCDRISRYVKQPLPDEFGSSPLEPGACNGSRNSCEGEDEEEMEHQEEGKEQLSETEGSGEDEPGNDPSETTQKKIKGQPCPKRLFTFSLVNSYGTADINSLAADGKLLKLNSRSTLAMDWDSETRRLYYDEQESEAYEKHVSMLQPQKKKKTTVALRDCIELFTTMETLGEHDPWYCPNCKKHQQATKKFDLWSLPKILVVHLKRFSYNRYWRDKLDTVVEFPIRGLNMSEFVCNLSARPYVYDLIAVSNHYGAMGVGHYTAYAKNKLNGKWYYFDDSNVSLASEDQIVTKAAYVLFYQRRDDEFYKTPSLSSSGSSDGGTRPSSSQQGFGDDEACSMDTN
Method in brief: as §1

Measured: log2 ratio of Biotin-Ahx-Ub-VS probe labelling

Sequence of USP34 (Q70CQ2 whole entry, the tested form may be a part): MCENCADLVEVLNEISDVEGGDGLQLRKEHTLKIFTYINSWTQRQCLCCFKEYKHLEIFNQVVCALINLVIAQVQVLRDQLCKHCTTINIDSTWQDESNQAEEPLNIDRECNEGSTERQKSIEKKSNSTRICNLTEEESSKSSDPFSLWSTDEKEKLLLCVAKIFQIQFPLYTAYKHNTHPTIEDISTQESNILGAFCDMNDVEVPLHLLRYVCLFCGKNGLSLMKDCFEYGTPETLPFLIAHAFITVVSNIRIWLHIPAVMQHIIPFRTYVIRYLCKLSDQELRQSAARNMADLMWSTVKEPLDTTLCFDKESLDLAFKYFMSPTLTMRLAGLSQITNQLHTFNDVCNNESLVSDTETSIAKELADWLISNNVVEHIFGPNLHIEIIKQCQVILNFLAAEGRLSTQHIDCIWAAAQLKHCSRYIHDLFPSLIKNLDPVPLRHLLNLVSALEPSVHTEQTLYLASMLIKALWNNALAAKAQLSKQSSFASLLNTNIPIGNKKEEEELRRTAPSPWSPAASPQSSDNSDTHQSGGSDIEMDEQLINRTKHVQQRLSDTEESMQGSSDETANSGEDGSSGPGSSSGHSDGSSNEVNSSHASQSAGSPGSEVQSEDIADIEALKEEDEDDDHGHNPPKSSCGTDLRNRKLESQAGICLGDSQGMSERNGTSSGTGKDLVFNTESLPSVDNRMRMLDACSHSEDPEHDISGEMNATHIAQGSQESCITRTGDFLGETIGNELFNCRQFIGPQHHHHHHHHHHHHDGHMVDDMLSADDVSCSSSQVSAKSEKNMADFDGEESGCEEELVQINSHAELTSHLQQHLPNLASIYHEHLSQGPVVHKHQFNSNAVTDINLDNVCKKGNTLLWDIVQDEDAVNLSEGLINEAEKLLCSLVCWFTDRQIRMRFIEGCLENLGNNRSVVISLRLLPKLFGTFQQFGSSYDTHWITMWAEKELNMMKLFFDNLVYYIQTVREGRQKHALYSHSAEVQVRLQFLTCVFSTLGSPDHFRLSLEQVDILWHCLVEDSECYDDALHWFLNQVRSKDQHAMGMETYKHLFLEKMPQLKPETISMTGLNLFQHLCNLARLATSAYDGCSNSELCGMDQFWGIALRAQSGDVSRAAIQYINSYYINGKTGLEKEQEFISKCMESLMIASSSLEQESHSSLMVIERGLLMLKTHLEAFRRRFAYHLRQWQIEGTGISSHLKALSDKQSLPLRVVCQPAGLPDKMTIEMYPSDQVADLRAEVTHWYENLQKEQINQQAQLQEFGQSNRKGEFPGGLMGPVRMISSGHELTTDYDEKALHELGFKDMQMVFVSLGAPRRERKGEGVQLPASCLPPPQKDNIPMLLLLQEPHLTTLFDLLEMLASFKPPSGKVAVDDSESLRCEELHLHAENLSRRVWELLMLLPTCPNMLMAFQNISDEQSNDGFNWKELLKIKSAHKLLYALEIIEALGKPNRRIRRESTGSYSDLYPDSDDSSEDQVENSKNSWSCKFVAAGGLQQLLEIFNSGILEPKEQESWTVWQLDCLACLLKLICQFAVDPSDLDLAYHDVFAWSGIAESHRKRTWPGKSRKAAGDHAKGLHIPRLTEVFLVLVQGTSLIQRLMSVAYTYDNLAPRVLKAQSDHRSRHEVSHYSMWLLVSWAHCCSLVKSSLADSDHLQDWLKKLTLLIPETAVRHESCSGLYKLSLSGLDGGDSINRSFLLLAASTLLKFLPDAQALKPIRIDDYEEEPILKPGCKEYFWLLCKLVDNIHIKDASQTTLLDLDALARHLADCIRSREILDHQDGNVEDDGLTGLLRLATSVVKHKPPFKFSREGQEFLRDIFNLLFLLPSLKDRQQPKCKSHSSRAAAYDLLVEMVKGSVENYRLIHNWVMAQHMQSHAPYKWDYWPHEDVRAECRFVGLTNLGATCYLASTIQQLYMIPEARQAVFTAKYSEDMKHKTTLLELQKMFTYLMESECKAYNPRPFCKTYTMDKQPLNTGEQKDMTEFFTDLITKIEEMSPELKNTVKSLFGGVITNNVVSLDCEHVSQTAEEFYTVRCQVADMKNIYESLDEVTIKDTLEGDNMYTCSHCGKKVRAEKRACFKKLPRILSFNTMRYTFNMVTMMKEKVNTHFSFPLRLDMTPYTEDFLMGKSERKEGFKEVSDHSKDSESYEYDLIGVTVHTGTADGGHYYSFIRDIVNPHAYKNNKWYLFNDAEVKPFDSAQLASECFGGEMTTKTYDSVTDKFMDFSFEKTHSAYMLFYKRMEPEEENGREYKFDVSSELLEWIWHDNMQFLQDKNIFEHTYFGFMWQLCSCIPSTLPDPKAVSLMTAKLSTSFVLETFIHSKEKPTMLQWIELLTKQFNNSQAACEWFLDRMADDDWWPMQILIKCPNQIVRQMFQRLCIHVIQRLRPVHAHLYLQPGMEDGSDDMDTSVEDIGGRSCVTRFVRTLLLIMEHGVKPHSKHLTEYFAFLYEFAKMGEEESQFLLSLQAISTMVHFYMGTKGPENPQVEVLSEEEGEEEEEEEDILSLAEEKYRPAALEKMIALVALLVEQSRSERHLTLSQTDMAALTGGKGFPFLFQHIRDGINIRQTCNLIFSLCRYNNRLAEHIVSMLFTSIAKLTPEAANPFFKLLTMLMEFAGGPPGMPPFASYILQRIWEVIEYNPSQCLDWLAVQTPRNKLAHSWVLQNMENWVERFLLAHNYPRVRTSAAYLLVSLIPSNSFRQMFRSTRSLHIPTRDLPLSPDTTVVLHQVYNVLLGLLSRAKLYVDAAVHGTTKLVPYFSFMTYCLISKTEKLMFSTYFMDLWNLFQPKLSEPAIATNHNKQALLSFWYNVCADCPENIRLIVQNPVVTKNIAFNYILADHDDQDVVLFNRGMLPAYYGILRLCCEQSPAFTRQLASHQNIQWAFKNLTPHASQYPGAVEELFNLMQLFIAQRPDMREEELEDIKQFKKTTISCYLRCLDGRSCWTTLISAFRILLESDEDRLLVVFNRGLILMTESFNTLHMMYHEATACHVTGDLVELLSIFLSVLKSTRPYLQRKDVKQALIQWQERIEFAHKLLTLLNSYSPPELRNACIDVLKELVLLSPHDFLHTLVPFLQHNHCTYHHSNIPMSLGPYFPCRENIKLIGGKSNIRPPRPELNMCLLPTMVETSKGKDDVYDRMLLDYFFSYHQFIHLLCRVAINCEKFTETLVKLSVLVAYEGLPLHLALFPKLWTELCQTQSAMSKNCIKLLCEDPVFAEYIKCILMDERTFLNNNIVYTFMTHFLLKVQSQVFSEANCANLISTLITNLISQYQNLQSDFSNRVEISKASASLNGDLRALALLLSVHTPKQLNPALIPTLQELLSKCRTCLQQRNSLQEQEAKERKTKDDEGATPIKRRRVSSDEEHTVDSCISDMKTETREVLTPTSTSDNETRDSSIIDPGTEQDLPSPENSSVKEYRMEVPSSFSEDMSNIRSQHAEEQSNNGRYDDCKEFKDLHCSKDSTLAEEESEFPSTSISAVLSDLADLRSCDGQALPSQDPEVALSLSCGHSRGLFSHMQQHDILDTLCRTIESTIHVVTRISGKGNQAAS

O=C(CCl)N1CCOC2(CCC2)CC1
inactive: USP34 -0.139 | USP36 -0.163 | USP38 -0.056 | USP39 0.138 | USP4 -0.409
